Rab9 prom act = activates the Rab9 promoter; Huh7 Rab9 promoter-luciferase reporter, luminescence, 24 h; Potency, µM (top dose mostly 9.22 µM), actives largely listed as activators; 2.8% of 320,000 active; AID 485297; further: nearly all actives have a fitted effect of over 60% in size
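Rab9 promoter-driven luciferase in stably transfected Huh7 cells; 1500 cells/well rested 2 h, exposed to compound in DMSO for 24 h at 37 °C, 5% CO2. Luminescence read 10 min after adding luciferase reagent at ambient temperature.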
ELG1 genotox = induces genotoxicity in HEK293T cells with luciferase-tagged ELG1; HEK293T ELG1-luciferase reporter, luminescence, 16 h; Potency, µM (doses to about 46 µM), actives largely listed as activators; 1.3% of 330,000 active; further: nearly all actives have a fitted effect of over 60% in size
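Screening used a luciferase reporter fused to human ELG1 in HEK293T cells. Luminescence was read on a CCD plate imager after 16 hr exposure and 30 min ONE-Glo incubation.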
Luc counter = blocks Kinase-Glo luciferase, a counter-screen artifact; 0.28% of 200,000 active; Q27757; Kinase-Glo luciferase, ATP luminescence, 8 min; Potency, µM (highest dose often 38.3 µM), actives largely listed as inhibitors; further: nearly all actives have a fitted effect of over 60% in size
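Kinase-Glo luciferase light output from ATP and luciferin was measured with 10 uM ATP, within the enzyme's linear range. Buffer: 50 mM imidazole pH 7.2, 50 mM KCl, 7 mM MgCl2, 0.01% Tween 20, 0.05% BSA; luminescence read after 8 min at ambient temperature.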
SMN2 splice up = SMN2 splice variant enhancement. HEK293 SMN2-luciferase splicing reporter, luminescence, 30-36 h. 2.8% of 210,000 active. Potency, µM (titrated, usually from 46.1 µM), actives largely listed as activators; further: nearly all actives have a fitted effect of over 55% in size
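HEK293 cells carry an SMN2 […]–luciferase reporter in which exon 7 inclusion puts luciferase in frame. Cells were plated 10-12 h before compound addition, then incubated 30-36 h at 37C. ONE-Glo luminescence was read; sodium butyrate at 4.5 mM final served as control.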
FLuc counter = counter-screen for miR-21 project: firefly luciferase inhibitors or activators | purified FLuc, Km substrates, luminescence inhibition | Potency, µM (series often up to 57.5 µM), most hits filed as inhibitors | AID 588342 | 6.9% of 360,000 active | P08659; further: nearly all actives have a fitted effect of over 55% in size
Target sequence (P08659 whole entry, looked up): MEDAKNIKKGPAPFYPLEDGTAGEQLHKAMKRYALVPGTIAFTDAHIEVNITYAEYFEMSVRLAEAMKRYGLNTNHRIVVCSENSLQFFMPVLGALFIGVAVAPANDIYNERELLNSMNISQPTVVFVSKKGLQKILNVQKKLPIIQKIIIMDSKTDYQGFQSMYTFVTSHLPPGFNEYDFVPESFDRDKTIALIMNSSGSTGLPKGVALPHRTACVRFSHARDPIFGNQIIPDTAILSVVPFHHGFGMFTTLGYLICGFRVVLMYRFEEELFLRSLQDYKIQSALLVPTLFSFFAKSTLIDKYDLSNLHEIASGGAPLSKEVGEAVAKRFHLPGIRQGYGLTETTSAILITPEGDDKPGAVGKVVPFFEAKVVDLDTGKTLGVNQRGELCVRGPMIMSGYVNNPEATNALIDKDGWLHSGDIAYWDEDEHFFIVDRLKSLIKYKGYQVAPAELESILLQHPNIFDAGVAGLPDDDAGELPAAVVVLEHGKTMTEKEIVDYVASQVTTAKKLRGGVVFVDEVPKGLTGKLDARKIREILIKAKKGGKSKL
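Purified P. pyralis luciferase (10nM final) with 10uM D-luciferin and 10uM ATP (Km levels) in 50mM Tris acetate pH 7.5, 10mM Mg acetate, 0.01% Tween-20, 0.05% BSA; qHTS 6-point titration, ~60 µM downward; luminescence read.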
NPC1 promoter act = activates the NPC1 promoter | 2.4% of 320,000 active | Huh7 NPC1 promoter luciferase reporter, 24 h | Potency, µM (highest dose often 9.22 µM), usual class: activators; further: nearly all actives have a fitted effect of over 60% in size
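Huh7 cells stably carrying NPC1 promoter–luciferase, plated in Opti-MEM with 10% FBS for 2 h, were exposed to compound in DMSO for 24 h at 37 °C; luciferase reagent was added for 10 min and luminescence read.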
Each line names hits and unclear results; the compound was inactive in the other large screens. A selection: hits, their analogues and other compounds. The true share with any hit is near 7.4%. The call rests on the fitted dose curve; in most records, active means well fitted curve in the direction sought with a large enough effect; inconclusive means small, poorly fitted or top-dose-only effect, or another doubt; inactive means no such curve, though single readings can be large; an effect the other way counts as inactive or inconclusive.

O=C(N/N=C/c1ccc(OC(F)F)cc1)c1ccc(CSc2nc3ccccc3[nH]2)cc1	FLuc counter 17µM
CC(=O)c1cccc(NC(=O)c2cc3c(s2)-c2c(C)cccc2OC3)c1	none (no result: Rab9 prom act, ELG1 genotox, Luc counter, NPC1 promoter act)
COC(=O)C(C)N1CCC(=O)c2ccccc2S1(=O)=O (stereo not given)	none (no result: Luc counter, SMN2 splice up)
COc1cc(/C=N/N=C(N)N)ccc1OCc1ccc(Cl)cc1	Rab9 prom act inconclusive, ELG1 genotox 9.2µM, FLuc counter 3µM, NPC1 promoter act inconclusive
OCCOCCNc1ncnc2c1cnn2-c1ccccc1	Rab9 prom act inconclusive, FLuc counter inconclusive, NPC1 promoter act 2.24µM
O=C(CCNC(=O)c1ccccc1Cl)Nc1ccc2c(c1)OCO2	none
COC(=O)c1sc(NC(=S)NC(=O)c2cccc(Br)c2)nc1C	FLuc counter 13.5µM (no result: Luc counter, SMN2 splice up)
Cc1ccc(-c2cc(C(=O)N(C)Cc3cnn(C)c3C)c3cc(Br)ccc3n2)cc1	FLuc counter 10.7µM
O=C1C(C=NCc2ccncc2)=C(O)c2ccccc21	none
Cc1ccsc1/C=C1/C(=O)NN(c2ccccc2)C1=O	Luc counter inconclusive, FLuc counter 9.53µM, NPC1 promoter act inconclusive
CCC(C)[C@H](NC(=O)C1CC(=O)N(c2ccc(OC)cc2)C1)C(=O)NC1CCCC1 (stereo not given in full)	none (no result: Luc counter, SMN2 splice up)
Cn1cc(Cl)c(C(=O)N/N=C/c2ccc(OS(=O)(=O)c3ccccc3)cc2)n1	FLuc counter 23.9µM
S=C(Nc1ccc(-c2nc3ccccc3[nH]2)cc1)Nc1cccnc1	Rab9 prom act 1.4µM, ELG1 genotox inconclusive, FLuc counter 13µM, NPC1 promoter act inconclusive (no result: Luc counter, SMN2 splice up)
COc1ccc(Cl)cc1C(=O)Nc1ccc(OCC(=O)N2CCOCC2)cc1	FLuc counter inconclusive (no result: Luc counter, SMN2 splice up)
COc1cc(C(=O)Nc2scc(-c3ccc(Br)cc3)c2C(=O)O)cc(OC)c1OC	none (no result: Luc counter, SMN2 splice up)
c1coc(C2=Nc3cccc4cccc(c34)N2)c1	FLuc counter inconclusive
Cc1ccc(C(=O)NC2(O)C(=O)c3ccccc3C2=O)cc1C	FLuc counter 2.4µM (no result: Luc counter, SMN2 splice up)
Cc1ccc(NC(=O)C2Cc3ccccc3CN2C(=O)c2ccco2)cc1S(=O)(=O)N(C)C (stereo not given)	ELG1 genotox inconclusive (no result: Luc counter, SMN2 splice up)
Cc1ccc(O)c(-c2cc(C(F)(F)F)[nH]n2)c1	none
COc1ccc(-n2cc(C(=O)O)c(=O)cc2C)cc1	none
COc1ccccc1/C=N/N(C(C)=O)c1nc(-c2ccc(F)cc2)cs1	Rab9 prom act 6.3µM, ELG1 genotox inconclusive, SMN2 splice up inconclusive, NPC1 promoter act inconclusive
CCOC(=O)c1cnc(-c2ccccc2)nc1C(F)(F)F	FLuc counter inconclusive
Cc1ccc(OCn2c(=O)sc3ccccc32)cc1	Rab9 prom act inconclusive, ELG1 genotox 16.4µM, SMN2 splice up inconclusive, FLuc counter 23.9µM, NPC1 promoter act inconclusive
COc1ccc(-n2c(SCC(=O)Nc3ccc4c(c3)OCO4)nc3c([nH]c4ccccc43)c2=O)cc1	none (no result: Rab9 prom act, ELG1 genotox, Luc counter, SMN2 splice up, NPC1 promoter act)
CC1CCCN(S(=O)(=O)c2ccc(NC(=O)CN3C(=O)NC(C)(c4ccccc4)C3=O)cc2)C1 (stereo not given)	none (no result: Luc counter, SMN2 splice up)
Cc1ccc(OCC(=O)NNC(=O)c2ccco2)c(C)c1	FLuc counter 12µM (no result: Luc counter, SMN2 splice up)
O=C1/C(=C/c2ccc([N+](=O)[O-])cc2)Oc2cc(O)ccc21	FLuc counter 4.8µM (no result: Luc counter, SMN2 splice up)
O=C(NC(=S)Nc1ccc2c(c1)OCCO2)c1ccccc1	Rab9 prom act 0.891µM, ELG1 genotox inconclusive, SMN2 splice up 7.08µM, FLuc counter 1.2µM, NPC1 promoter act 0.631µM
CCN(c1ccc(OC)cc1)S(=O)(=O)c1ccc2[nH]c(=O)ccc2c1	FLuc counter 5.4µM (no result: Rab9 prom act, ELG1 genotox, Luc counter, SMN2 splice up, NPC1 promoter act)
COC(=O)CC1=NN(c2nc3ccccc3s2)C(=O)/C1=C/N(C)C	FLuc counter inconclusive
O=C(CSc1ccc(-c2nc3ccccc3[nH]2)cn1)N1CCN(C(=O)c2ccco2)CC1	FLuc counter 11µM
O=C1/C(=C/c2cccc(F)c2)Oc2cc(O)ccc21	FLuc counter 10.7µM (no result: Luc counter, SMN2 splice up)
Cn1cc(CN2CCC(n3nccc3NC(=O)CCOc3ccccc3)CC2)cn1	none (no result: Luc counter, SMN2 splice up)
O=C1c2ccccc2C(=O)N1CCOc1cccc(Br)c1	Rab9 prom act inconclusive, ELG1 genotox inconclusive, FLuc counter 11µM (no result: Luc counter, SMN2 splice up)

Assay outcomes: PubChem BioAssay, National Center for Advancing Translational Sciences (NCATS)
